Unmarked numbers belong to inactive results. Calls follow the shape of the dose curve; as a rule, active = well fitted inhibition curve with a large enough effect; inconclusive = small, poorly fitted or top-dose-only effect; inactive = no such curve, though single readings can be large or run the other way.
target: Single-stranded DNA cytosine deaminase (Homo sapiens) (UniProt Q9GZX7); assay: Validation qHTS assay for inhibitors of Activation Induced Cytidine Deaminase (AID): AID signal (AID 1347429); conditions: Recombinant AID, FRET ssDNA deamination with UDG, fluorescence; series mostly up to 115 µM; activity change, negative = inhibition: at the top concentration
Summary of the method: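 Compounds (final up to 114 uM) preincubated with AID plus UDG; 250 nM DJC20/DJC23 substrate mix (4x stock) added, 4 hr at room temperature, then NaOH, 30 min. Read 1 fluorescence at 540 nm excitation, 590 nm emission.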
% is scaled to controls: 0 for no effect and ±100 for the full control effect.

Chain of Single-stranded DNA cytosine deaminase (Homo sapiens) (Q9GZX7 whole entry, looked up): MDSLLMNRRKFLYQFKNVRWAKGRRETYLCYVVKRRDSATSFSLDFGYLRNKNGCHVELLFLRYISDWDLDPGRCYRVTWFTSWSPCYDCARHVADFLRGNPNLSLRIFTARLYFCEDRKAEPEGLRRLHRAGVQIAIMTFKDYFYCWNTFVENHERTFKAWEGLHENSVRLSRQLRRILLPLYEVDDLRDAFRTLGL

Structure (SMILES)	activity change, negative = inhibition [%]
C=C1C[C@@]23CC[C@H]4[C@@](C)(CCC[C@@]4(C)C(=O)O)[C@@H]2CC[C@]1(O)C3	17.4
CC(C)C[C@H](NC(=O)C1OC1C(=O)O)C(=O)NCCCCN=C(N)N (stereo partly specified)	12.7
NC(N)=NC(N)=Nc1cccc(Cl)c1	10.2
COC(=O)C(C)(N)Cc1ccc(O)cc1 (stereo unspecified)	13.9
OC[C@H]1NC[C@@H](O)[C@@H]1O	17
CCCCC[C@H](CC(=O)NO)C(=O)N[C@H](C(=O)N1CCC[C@H]1CO)C(C)C	20.8
Nc1ccc(N2C(=O)c3ccccc3C2=O)c(Cl)c1	-0.284
NOCC(=O)O	25.1
C#CC(N)CCC(=O)O (stereo unspecified)	19.3
NC1CONC1=O (stereo unspecified)	23.8
CCSC(=N)N	8.37
NC1(C(=O)O)CCCCC1	25.3
CC(N)(Cc1ccc(O)cc1)C(=O)O (stereo unspecified)	3.05
CCC1(O)CC2CN(CCc3c([nH]c4ccccc34)[C@@](C(=O)OC)(c3cc4c(cc3OC)N(C=O)C3[C@]45CCN4CC=C[C@@](CC)([C@@H](OC(C)=O)[C@]3(O)C(=O)OC)[C@H]45)C2)C1 (stereo partly specified)	17
Cn1c(=O)c2c(nc(/C=C/c3cccc(Cl)c3)n2C)n(C)c1=O	-0.437
CC(C)NC[C@H](O)COc1ccc(CC(N)=O)cc1	8.34
O=C(O)c1ccccc1Nc1ccccc1	10.6
N[C@@H](Cc1c[nH]c2ccccc12)C(=O)O	3.48
COc1ccccc1N1CCN(CCN(C(=O)c2ccc(F)cc2)c2ccccn2)CC1	18.1
NC1(C(=O)O)CC1	2.41
O=C(O)CCC/C=C\C[C@@H]1[C@@H](/C=C/[C@H](O)C2Cc3ccccc3C2)[C@@H](F)C[C@@H]1O	0.265
